Source: PubChem BioAssay (several laboratories)
This is a sample that favours compounds with a hit; in the whole collection about 4.7% have one here.
TROY NFkB inh: inhibitors of TROY-driven NF-kB signaling, primary screen, Q293 LMP1-TROYcd cells, NF-kB luciferase, uHTS; inhibition, % at 10 µM; Q293 LMP1-TROYcd NF-kB luciferase reporter, 4 h; 360,000 compounds, 0.98% hits;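 active = compounds whose plate-normalised and pattern-corrected inhibition of the luciferase reporter signal at the single screening dose is 50% or more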
LMP1 NFkB inh: EBV LMP1-driven NF-kappaB luciferase reporter inhibitors, primary screen, cell-based, luminescence, single point | LMP1-induced NF-kappaB luciferase reporter cells | inhibition, % at 12.5 µM | 350,000 compounds, 0.69% hits; in the data active = inhibition above about 41%;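 also: 0% = neutral control wells and 100% = reference inhibitor control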
HSF1 inhib: HSF1 inhibitors in luciferase reporter cells, primary screen, cell-based, NIH3T3, luminescence. NIH3T3-HGL HSE-luciferase, MG132-induced, luminescence 8 h; hits give low values. activity change, negative = inhibition, % at 7.5 µM (by protocol). 300,000 compounds, 0.77% hits. AID 2098, 2009;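 active = more than half of replicate wells show activity change below -50%, luminescence cut by over half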;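 also: luciferase reports HSF-1 transcriptional activity via heat shock element; 0% = median of DMSO wells and -100% = zero luminescence signal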
TWEAK-Fn14 inh: inhibitors of TWEAK-Fn14 signaling, primary screen, luciferase reporter cells, uHTS; 360,000 compounds, 2% hits; AID 1159606, 2016; inhibition, % at 10 µM; TWEAK-stimulated Fn14 reporter cells, luciferase luminescence, 8 h; in the data active = inhibition above about 50%
HSF-1 act: HSF-1 activators, primary screen, NIH3T3-HGL cells, MG132 stress, luminescence, single point. NIH3T3-HGL HSF-1 luciferase reporter, 8 h; 100% = twice DMSO control signal. activation, % at 9 µM. 300,000 compounds, 1.7% hits;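 active = mean replicate activation of at least 50% with a set share of replicates each reaching 50%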;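 also: 0% = median of the neutral control wells and 100% = twice that signal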
HSP90 refold inh: HSP90 inhibitors, primary screen, cell lysate, luminescence. inhibition, % at 5.6 µM. Heat shock protein HSP 90 (rabbit reticulocyte lysate; luciferase refolding). Rabbit reticulocyte lysate, luciferase refolding luminescence, 3 h. 290,000 compounds, 0.91% hits;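 active = inhibition above the screen-wide mean plus 3 SD, computed separately per campaign, cut at about 16% in these data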;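 also: 0% = DMSO wells and 100% = 60 µM geldanamycin wells; inhibitors lower the luminescence because luciferase stays unfolded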
HSP90 confirm: HSP90 inhibitors, confirmation, cell lysate, luminescence; shares compounds with HSP90 refold inh; rabbit reticulocyte lysate, luciferase refolding luminescence, 3 h; inhibition, % at 5.9 µM; 2,300 compounds, 64% hits; AID 1846, 2009; in the data active = inhibition above about 18%;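 also: 0% = vehicle wells and 100% = reference inhibitor wells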
FLuc counter: firefly luciferase inhibitors, HSP90 counter-screen, confirmation, artefact control for HSP90 inhibitor project, biochemical, luminescence, triplicate. inhibition, % at 5.9 µM. 2,300 compounds, 48% hits. purified native firefly luciferase. shares compounds with HSP90 refold inh;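 active = inhibition above the mean inhibition of all tested sample wells plus 3 SD, cut at about 10% in these data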;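 also: 0% = DMSO with luciferase and 100% = wells lacking luciferase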
Target sequence (P08659 whole entry, looked up): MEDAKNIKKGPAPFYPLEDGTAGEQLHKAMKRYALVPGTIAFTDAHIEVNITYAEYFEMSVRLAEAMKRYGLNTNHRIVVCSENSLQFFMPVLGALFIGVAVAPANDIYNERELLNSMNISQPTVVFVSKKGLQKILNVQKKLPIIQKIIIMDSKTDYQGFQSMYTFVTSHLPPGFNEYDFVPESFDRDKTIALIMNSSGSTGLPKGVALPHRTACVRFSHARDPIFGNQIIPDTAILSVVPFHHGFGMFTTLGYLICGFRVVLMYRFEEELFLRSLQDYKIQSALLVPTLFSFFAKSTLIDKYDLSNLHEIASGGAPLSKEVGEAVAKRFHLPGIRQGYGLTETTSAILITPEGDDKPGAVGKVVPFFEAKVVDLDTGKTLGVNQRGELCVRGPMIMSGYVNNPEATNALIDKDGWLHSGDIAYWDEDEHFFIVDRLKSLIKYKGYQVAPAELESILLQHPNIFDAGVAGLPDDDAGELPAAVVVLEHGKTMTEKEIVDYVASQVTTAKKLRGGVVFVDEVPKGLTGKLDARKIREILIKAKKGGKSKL
Starred values were filed as active, the others as inactive; · = not tested or not shown.

SMILES	TROY NFkB inh	LMP1 NFkB inh	HSF1 inhib	TWEAK-Fn14 inh	HSF-1 act	HSP90 refold inh	HSP90 confirm	FLuc counter
CC(C)C[C@H]1CN(CCCC[C@H]2CNC(=O)C(=O)N2CCc2ccc(O)cc2)C(=O)C(=O)N1CCc1ccc(O)cc1	1	·	·	-10	·	·	·	·
Cc1cccc(NC(=O)Nc2ccccc2)n1	-55	-12	15	39	15	-5	·	·
CC(C)CC1C(=O)N(Cc2cn(CC3CCCCC3)nn2)CCS(=O)(=O)N1Cc1ccc(-c2cccc(C#N)c2)cc1 (stereo not given)	11	8	·	9	·	·	·	·
Cc1nnc(SCC(=O)Nc2ccccc2NC(=O)CSc2nnc(C)s2)s1	-2	4	-3	9	-11	-1	·	·
CCCCc1c(-c2ccccc2OC)ncn1CCc1ccccc1	20	·	·	0	·	·	·	·
CCOc1ccc(OCc2ccc(C(=O)N3CCCC3)o2)cc1	-22	6	9	13	1	30*	19*	-30
C[C@]12c3[nH]c4ccc(Cl)cc4c3CCN1C(=O)[C@@H](CC(=O)NCC13CC4CC(CC(C4)C1)C3)C[C@@H]2C(=O)N1CCOCC1	39	-3	·	42	·	·	·	·
Cc1ccc(-n2nnc(-c3nccn3C)n2)cc1	31	16	6	76*	5	33*	50*	37*
Cc1cc(C(=O)O)ccc1N/C=C1\CCCC(C)C1=O (stereo not given)	·	-43	-21	25	-25	34*	70*	32*
CC1CCCCc2nc3c(c(=O)n21)CCCC3 (stereo not given)	-4	·	·	-18	·	·	·	·
CC(O)CNC(=S)Nc1ccccc1 (stereo not given)	-7	5	-5	4	0	23*	-6	-13
O=C(N[C@@H](Cc1c[nH]c2ccccc12)C(=O)O)C1CCN(S(=O)(=O)c2cccs2)CC1	13	11	-5	9	22	20*	4	0
O=[N+]([O-])c1ccc(N2CCN(c3ccc([N+](=O)[O-])cc3CO)CC2)c(CO)c1	33	25	-3	22	-4	19*	5	-4
Cc1cccc(Nc2nc(-c3ccc4c(c3)OCCO4)cs2)c1	66*	-57	-54*	70*	-58	47*	-2	-27
CC1(C(=O)Nc2ccc3ccccc3c2)CCC(=O)N1CCCn1ccnc1 (stereo not given)	10	·	·	-10	·	·	·	·
COc1ccc(-c2ccc(CN3C(C(C)C)C(=O)N(Cc4cn(Cc5ccco5)nn4)CCS3(=O)=O)cc2)cn1 (stereo not given)	-5	-2	·	4	·	·	·	·
COc1ccc(Nc2nc(-c3sc(N)nc3C)cs2)cc1	-31	-18	4	-14	23	30*	-4	-21
Cc1ccc(NC(=O)C2(C)CCN2C(=O)Cc2ccccc2)cc1C (stereo not given)	8	·	·	-2	·	·	·	·
Cc1cnc(C)c(Nc2nc(C(N)c3ccccc3)cs2)n1 (stereo not given)	-4	·	·	-8	·	·	·	·
CC(C)CN1C(=O)NC(NC(=O)c2ccco2)(C(F)(F)F)C1=O (stereo not given)	-3	-2	1	22	-5	27*	1	-10
CCc1ccc(/C=N/NC(=O)c2ccccn2)cc1	42	49*	13	86*	44	23*	73*	65*
CCOC(=O)C1CCN(c2ccc(Cl)nn2)CC1	8	-1	-4	-3	-5	1	·	·
Cc1ccc(F)c(C(=O)N2CCCC(C)(C(=O)NS(=O)(=O)C3CC3)C2)c1F (stereo not given)	19	·	·	2	·	·	·	·
c1ccc2nc(-c3nc4ccccc4[nH]3)ccc2c1	49	-2	8	82*	41	26*	72*	62*
CC(C)C(=O)Nc1ccc(-c2nc3cccnc3o2)cc1	13	1	4	60*	27	26*	30*	7
SMILES	TROY NFkB inh	LMP1 NFkB inh	HSF1 inhib	TWEAK-Fn14 inh	HSF-1 act	HSP90 refold inh	HSP90 confirm	FLuc counter
N#CC1=C(N)Oc2n[nH]c(-c3cccs3)c2C1c1cccs1 (stereo not given)	-5	10	2	-2	8	34*	-9	-8
CN(C)c1ccc(C(=O)Nc2nc3c(s2)CCCC3)cc1	23	-19	-2	72*	13	27*	59*	58*
O[C@@H]1CN(Cc2cccs2)[C@@H](c2ccc(Cl)cc2)C[C@H]1n1cc(-c2ccc(F)cc2)nn1	-7	-11	·	22	·	·	·	·
CCN1CCN(/C=N/c2nc3c(s2)CCCC3)CC1	86*	55*	-55*	96*	-60	65*	72*	42*
Cc1c(Cl)ccc(S(=O)(=O)N2CCN=C2c2ccccc2)c1Cl	-2	1	-12	-6	-4	-1	·	·
CCOc1ccc(Nc2nc(-c3sc(N)nc3C)cs2)cc1	-12	-2	-3	-16	-8	20*	1	-21
CSc1ccccc1C(=O)Nc1cccc(N(C)S(C)(=O)=O)c1	-10	-3	1	-3	0	-2	·	·
Cc1ccc2nc(=O)c(NNc3ccccc3)cnc2c1	-74	-5	13	-37	22	-2	·	·
Cc1cc(N/N=C/c2ccccc2O)nc(-c2ccccc2O)n1	-30	-2	19	29	12	5	·	·
CCCc1nc2c3ccccc3ccn2c1Cc1ccc(OC)cc1C	-15	·	·	-20	·	·	·	·
CCOC(=O)c1ccc(COc2ccc(C(C)C)cc2)o1	-83	-39	25	-21	54*	33*	71*	-13
O=C(O)c1cccc(OCc2ccccc2Cl)c1	-27	3	3	11	28	28*	53*	27*
O=C(Nc1ccc(NC(=O)C2CC2)cn1)c1ccccc1	35	8	6	54*	37	17*	39*	21*
O=C(N/N=C/c1cc(O)ccc1Br)c1cccnc1	11	19	0	-19	-14	37*	-4	-8
CC1(C(=O)NS(=O)(=O)c2ccccc2C(F)(F)F)CCN1C(=O)CCC1CCCC1 (stereo not given)	12	·	·	-11	·	·	·	·
Clc1ccc(N2O[C@H]3C=C[C@@H]2C3)nc1	11	·	·	-8	·	·	·	·
COc1ccc(CC(=O)Oc2cc(C)ccc2C)cc1	-14	-1	-6	2	1	17*	-5	-7
COc1ccc(CSC(=S)NNc2ccccc2)cc1	30	-12	·	-21	·	·	·	·
